# Measurements as given in PubChem BioAssay (NCI).
# The panel holds about 79,000 compounds, 15% with a hit somewhere; the sample as a whole holds those more often. A number with no mark means an inactive call. Active and inactive are the calls of the source. Cut-off read from the data, not from the text of the source: active = growth inhibition above about 70%; inactive = the rest.
# Columns and labels:
# [1] = NCI Yeast Anticancer Drug Screen. Data for the rad52 strain (AID 147);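 note: 0% = growth of vehicle-treated control cultures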; conditions: S. cerevisiae rad52 mutant growth inhibition, stronger effect = higher value
# How it was run: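 DNA repair-defective yeast; compound exposure; growth scored against vehicle controls.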
# [2] = NCI Yeast Anticancer Drug Screen. Data for the wt1 strain (AID 149);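 note: 0% = growth of vehicle-treated wt1 cultures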; conditions: S. cerevisiae wt1 strain (SPY 50644) growth inhibition, stronger effect = higher value
# How it was run: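 Each compound is tested on wt1 yeast and the loss of growth versus vehicle gives the inhibition value.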
# [3] = NCI Yeast Anticancer Drug Screen. Data for the rad50EPP+ strain (AID 151);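 note: 0% = growth of vehicle-treated control cultures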; conditions: S. cerevisiae rad50 mutant strain, stronger effect = higher value
# How it was run: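 rad50EPP+ yeast treated with test compounds. Readout: growth vs vehicle control.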
# [4] = NCI Yeast Anticancer Drug Screen. Data for the mgt1 strain (AID 153); conditions: S. cerevisiae mgt1 mutant growth inhibition, stronger effect = higher value
# How it was run: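 Growth inhibition relative to vehicle controls was scored for the mgt1 yeast strain after compound exposure.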
# [5] = NCI Yeast Anticancer Drug Screen. Data for the rad50 strain (AID 155);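 note: 0% = growth of vehicle-only cultures of the same strain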; conditions: S. cerevisiae rad50 strain growth inhibition, stronger effect = higher value
# How it was run: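 Vehicle-treated cultures provide the reference for the growth inhibition reported for compound-exposed, repair-deficient yeast.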
# [6] = NCI Yeast Anticancer Drug Screen. Data for the mec2-1 strain (AID 157); conditions: S. cerevisiae mec2-1 strain, stronger effect = higher value
# How it was run: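 Growth inhibition is read against vehicle-treated controls after compound exposure of the mec2-1 yeast strain, which is defective in DNA damage repair or cell cycle control.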
# [7] = NCI Yeast Anticancer Drug Screen. Data for the rad14 strain (AID 159);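 note: 0% = growth of vehicle-treated control cultures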; conditions: S. cerevisiae rad14 strain growth inhibition, stronger effect = higher value
# How it was run: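 Inhibition of growth is reported for a repair-deficient yeast mutant following compound treatment, calculated relative to cultures that received vehicle.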
# [8] = NCI Yeast Anticancer Drug Screen. Data for the sgs1 mgt1 strain (AID 161);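 note: 0% = growth of cultures given vehicle only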; conditions: S. cerevisiae sgs1 mgt1 strain, stronger effect = higher value
# How it was run: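 Growth of a repair-deficient yeast mutant was monitored after compound treatment and expressed as inhibition relative to vehicle-treated cultures.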
# [9] = NCI Yeast Anticancer Drug Screen. Data for the CLN2oe strain (AID 163);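 note: 0% = growth of vehicle-only control cultures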; conditions: S. cerevisiae CLN2oe strain, stronger effect = higher value
# How it was run: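 Compound-treated yeast; growth vs vehicle ctrl = % inhibition. Genetically altered strain (cell-cycle control).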
# [10] = NCI Yeast Anticancer Drug Screen. Data for the cln2 rad14 strain (AID 165);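 note: 0% = growth equal to vehicle treated cultures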; conditions: S. cerevisiae cln2 rad14 strain, stronger effect = higher value
# How it was run: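 Growth inhibition, relative to vehicle-treated controls, is the read-out. The test organism is a yeast strain with defined genetic alterations, cln2 rad14.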
# [11] = NCI Yeast Anticancer Drug Screen. Data for the bub3 strain (AID 167); conditions: S. cerevisiae bub3 mutant strain, stronger effect = higher value
# How it was run: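 Mutant yeast screening strain plus compound; vehicle-treated cultures serve as the 0% inhibition reference.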
# [12] = NCI Yeast Anticancer Drug Screen. Data for the wt2 strain (AID 169); conditions: S. cerevisiae wt2 strain growth inhibition, stronger effect = higher value
# How it was run: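 Compound exposure of yeast; growth compared with vehicle controls; inhibition reported.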
# [13] = NCI Yeast Anticancer Drug Screen. Data for the mlh1 strain (AID 171);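 note: 0% = growth of vehicle-treated control cultures of the same strain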; conditions: S. cerevisiae mlh1 strain growth inhibition, stronger effect = higher value
# How it was run: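 Compounds are applied to a genetically altered yeast strain, and its growth is compared with that of vehicle-treated cultures to give percent inhibition.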
# [14] = NCI Yeast Anticancer Drug Screen. Data for the sgs1 strain (AID 173);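 note: 0% = growth of vehicle-only control cultures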; conditions: S. cerevisiae sgs1 mutant, stronger effect = higher value
# How it was run: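 Compounds applied to genetically altered yeast; growth compared with vehicle-treated cultures to give % inhibition.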
# [15] = NCI Yeast Anticancer Drug Screen. Data for the mlh1 rad18 strain (AID 175); conditions: S. cerevisiae mlh1 rad18 strain growth inhibition, stronger effect = higher value
# How it was run: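 Cells of a genetically altered yeast strain, deficient in DNA damage repair, were treated with compound. Their growth was then compared with that of vehicle-treated cultures to give inhibition.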
# [16] = NCI Yeast Anticancer Drug Screen. Data for the rad18 strain (AID 177); conditions: S. cerevisiae rad18 mutant growth inhibition, stronger effect = higher value
# How it was run: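 Compounds are applied to a repair-deficient yeast strain, and growth is compared with that of vehicle-treated cultures to give percent inhibition.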
# [17] = at 5.0 µM (retest, dose inferred, filed as 0.5)
# [18] = at 50.0 µM (retest, dose inferred, filed as 5.0)
smiles,measurement,setting,value
O=C(N=Nc1ccccc1Cl)NNc1ccccc1Cl,growth inhibition,[1]; at 1.2 µM,25%
same,growth inhibition,[1]; at 3.7 µM,19%
same,growth inhibition,[1]; at 11.0 µM,13%
same,growth inhibition,[1]; at 33.0 µM,28%
same,growth inhibition,[1]; at 100.0 µM,26%
same,growth inhibition,[2]; at 1.2 µM,4%
same,growth inhibition,[2]; at 3.7 µM,2%
same,growth inhibition,[2]; at 11.0 µM,0%
same,growth inhibition,[2]; at 33.0 µM,5%
same,growth inhibition,[2]; at 100.0 µM,6%
same,growth inhibition,[3]; at 1.2 µM,17%
same,growth inhibition,[3]; at 3.7 µM,19%
same,growth inhibition,[3]; at 11.0 µM,26%
same,growth inhibition,[3]; at 33.0 µM,39%
same,growth inhibition,[3]; at 100.0 µM,20%
same,growth inhibition,[4]; at 1.2 µM,-5%
same,growth inhibition,[4]; at 3.7 µM,-5%
same,growth inhibition,[4]; at 11.0 µM,3%
same,growth inhibition,[4]; at 33.0 µM,-18%
same,growth inhibition,[4]; at 100.0 µM,-2%
same,growth inhibition,[5]; at 1.2 µM,8%
same,growth inhibition,[5]; at 3.7 µM,8%
same,growth inhibition,[5]; [17],-15%
same,growth inhibition,[5]; at 11.0 µM,-15%
same,growth inhibition,[5]; at 33.0 µM,14%
same,growth inhibition,[5]; [18],16%
same,growth inhibition,[5]; at 50.0 µM,44.5%
same,growth inhibition,[5]; at 100.0 µM,13%
same,growth inhibition,[6]; at 1.2 µM,-1%
same,growth inhibition,[6]; at 3.7 µM,1%
same,growth inhibition,[6]; [17],-15%
same,growth inhibition,[6]; at 11.0 µM,7%
same,growth inhibition,[6]; at 33.0 µM,6%
same,growth inhibition,[6]; [18],38%
same,growth inhibition,[6]; at 50.0 µM,21.1%
same,growth inhibition,[6]; at 100.0 µM,12%
same,growth inhibition,[7]; at 1.2 µM,-3%
same,growth inhibition,[7]; at 3.7 µM,-9%
same,growth inhibition,[7]; at 11.0 µM,-2%
same,growth inhibition,[7]; at 33.0 µM,5%
same,growth inhibition,[7]; at 100.0 µM,11%
same,growth inhibition,[8]; [17],-18%
same,growth inhibition,[8]; [18],8%
same,growth inhibition,[8]; at 50.0 µM,26.8%
same,growth inhibition,[9]; at 1.2 µM,7%
same,growth inhibition,[9]; at 3.7 µM,-3%
same,growth inhibition,[9]; at 11.0 µM,6%
same,growth inhibition,[9]; at 33.0 µM,22%
same,growth inhibition,[9]; at 100.0 µM,27%
same,growth inhibition,[10]; [17],-25%
same,growth inhibition,[10]; [18],45%
same,growth inhibition,[10]; at 50.0 µM,47.1%
same,growth inhibition,[11]; at 1.2 µM,2%
same,growth inhibition,[11]; at 3.7 µM,18%
same,growth inhibition,[11]; [17],-40%
same,growth inhibition,[11]; at 11.0 µM,13%
same,growth inhibition,[11]; at 33.0 µM,15%
same,growth inhibition,[11]; [18],69%
same,growth inhibition,[11]; at 50.0 µM,49.1%
same,growth inhibition,[11]; at 100.0 µM,11%
same,growth inhibition,[12]; at 1.2 µM,0%
same,growth inhibition,[12]; at 3.7 µM,0%
same,growth inhibition,[12]; at 11.0 µM,3%
same,growth inhibition,[12]; at 33.0 µM,7%
same,growth inhibition,[12]; at 100.0 µM,8%
same,growth inhibition,[13]; at 1.2 µM,0%
same,growth inhibition,[13]; at 3.7 µM,-4%
same,growth inhibition,[13]; at 11.0 µM,2%
same,growth inhibition,[13]; at 33.0 µM,5%
same,growth inhibition,[13]; at 100.0 µM,4%
same,growth inhibition,[14]; at 1.2 µM,9%
same,growth inhibition,[14]; at 3.7 µM,5%
same,growth inhibition,[14]; at 11.0 µM,9%
same,growth inhibition,[14]; at 33.0 µM,21%
same,growth inhibition,[14]; at 100.0 µM,19%
same,growth inhibition,[15]; [17],-7%
same,growth inhibition,[15]; [18],41%
same,growth inhibition,[15]; at 50.0 µM,21.6%
same,growth inhibition,[16]; at 1.2 µM,16%
same,growth inhibition,[16]; at 3.7 µM,13%
same,growth inhibition,[16]; at 11.0 µM,8%
same,growth inhibition,[16]; at 33.0 µM,3%
same,growth inhibition,[16]; at 100.0 µM,7%
CC(=O)Oc1ccc2c(c1)Cc1cc(N=C3C=CC(=O)O3)ccc1-2,growth inhibition,[1]; at 1.2 µM,14%
same,growth inhibition,[1]; at 3.7 µM,41%
same,growth inhibition,[1]; at 11.0 µM,98% (active)
same,growth inhibition,[1]; at 33.0 µM,98% (active)
same,growth inhibition,[1]; at 100.0 µM,94% (active)
same,growth inhibition,[2]; at 1.2 µM,2%
same,growth inhibition,[2]; at 3.7 µM,24%
same,growth inhibition,[2]; at 11.0 µM,96% (active)
same,growth inhibition,[2]; at 33.0 µM,99% (active)
same,growth inhibition,[2]; at 100.0 µM,96% (active)
same,growth inhibition,[3]; at 1.2 µM,78% (active)
same,growth inhibition,[3]; at 3.7 µM,96% (active)
same,growth inhibition,[3]; at 11.0 µM,99% (active)
same,growth inhibition,[3]; at 33.0 µM,98% (active)
same,growth inhibition,[3]; at 100.0 µM,93% (active)
same,growth inhibition,[4]; at 1.2 µM,9%
same,growth inhibition,[4]; at 3.7 µM,36%
same,growth inhibition,[4]; at 11.0 µM,99% (active)
same,growth inhibition,[4]; at 33.0 µM,99% (active)
same,growth inhibition,[4]; at 100.0 µM,96% (active)
same,growth inhibition,[5]; at 1.2 µM,9%
same,growth inhibition,[5]; at 3.7 µM,55%
same,growth inhibition,[5]; [17],43%
same,growth inhibition,[5]; at 11.0 µM,97% (active)
same,growth inhibition,[5]; at 33.0 µM,98% (active)
same,growth inhibition,[5]; [18],99% (active)
same,growth inhibition,[5]; at 50.0 µM,99.5% (active)
same,growth inhibition,[5]; at 100.0 µM,92% (active)
same,growth inhibition,[6]; at 1.2 µM,15%
same,growth inhibition,[6]; at 3.7 µM,37%
same,growth inhibition,[6]; [17],72% (active)
same,growth inhibition,[6]; at 11.0 µM,98% (active)
same,growth inhibition,[6]; at 33.0 µM,99% (active)
same,growth inhibition,[6]; [18],99% (active)
same,growth inhibition,[6]; at 50.0 µM,99.4% (active)
same,growth inhibition,[6]; at 100.0 µM,96% (active)
same,growth inhibition,[7]; at 1.2 µM,16%
same,growth inhibition,[7]; at 3.7 µM,42%
same,growth inhibition,[7]; at 11.0 µM,99% (active)
same,growth inhibition,[7]; at 33.0 µM,99% (active)
same,growth inhibition,[7]; at 100.0 µM,95% (active)
same,growth inhibition,[8]; [17],64%
same,growth inhibition,[8]; [18],99% (active)
same,growth inhibition,[8]; at 50.0 µM,99.6% (active)
same,growth inhibition,[9]; at 1.2 µM,2%
same,growth inhibition,[9]; at 3.7 µM,23%
same,growth inhibition,[9]; at 11.0 µM,94% (active)
same,growth inhibition,[9]; at 33.0 µM,99% (active)
same,growth inhibition,[9]; at 100.0 µM,95% (active)
same,growth inhibition,[10]; [17],19%
same,growth inhibition,[10]; [18],99% (active)
same,growth inhibition,[10]; at 50.0 µM,98.8% (active)
same,growth inhibition,[11]; at 1.2 µM,-8%
same,growth inhibition,[11]; at 3.7 µM,13%
same,growth inhibition,[11]; [17],31%
same,growth inhibition,[11]; at 11.0 µM,95% (active)
same,growth inhibition,[11]; at 33.0 µM,98% (active)
same,growth inhibition,[11]; [18],98% (active)
same,growth inhibition,[11]; at 50.0 µM,99.7% (active)
same,growth inhibition,[11]; at 100.0 µM,95% (active)
same,growth inhibition,[12]; at 1.2 µM,3%
same,growth inhibition,[12]; at 3.7 µM,36%
same,growth inhibition,[12]; at 11.0 µM,99% (active)
same,growth inhibition,[12]; at 33.0 µM,99% (active)
same,growth inhibition,[12]; at 100.0 µM,96% (active)
same,growth inhibition,[13]; at 1.2 µM,18%
same,growth inhibition,[13]; at 3.7 µM,51%
same,growth inhibition,[13]; at 11.0 µM,98% (active)
same,growth inhibition,[13]; at 33.0 µM,99% (active)
same,growth inhibition,[13]; at 100.0 µM,97% (active)
same,growth inhibition,[14]; at 1.2 µM,17%
same,growth inhibition,[14]; at 3.7 µM,56%
same,growth inhibition,[14]; at 11.0 µM,99% (active)
same,growth inhibition,[14]; at 33.0 µM,99% (active)
same,growth inhibition,[14]; at 100.0 µM,96% (active)
same,growth inhibition,[15]; [17],62%
same,growth inhibition,[15]; [18],99% (active)
same,growth inhibition,[15]; at 50.0 µM,85% (active)
